Results from PubChem BioAssay (NCI).
About 83,000 compounds went through this panel and 20% of them were active in at least one assay; those are over-represented in the sample as a whole.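 Activity criterion: percent growth below 10, measured after cells in 96-well plates were exposed to a single compound concentration for 48 hours.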 A number with no mark means an inactive call. Activity calls are given as the source filed them.

Experiments:
Experiment in all cases: NCI-60 one-dose screen, 48 h (100 = growth as untreated, 0 = no growth, -100 = all killed)
Settings in all cases: 10 µM unless noted
[1] = system: DU-145 prostate
[2] = system: K-562 leukemia
[3] = system: MALME-3M melanoma
[4] = system: MDA-MB-231 breast
[5] = system: RXF 393 renal
[6] = system: SF-268 CNS
[7] = system: SF-295 CNS
[8] = system: SF-539 CNS
[9] = system: UACC-257 melanoma
[10] = system: M14 melanoma

SMILES | growth [1] | growth [2] | growth [3] | growth [4] | growth [5] | growth [6] | growth [7] | growth [8] | growth [9] | growth [10]
COC(=O)[C@@H]1[C@H](O)[C@H](C)[C@H](O)[C@H](C)/C=C\C=C(C)C(=O)Nc2c(C)c(OC(C)=O)c3c(c2O)C(=O)C(C)=C2OCOC(=C23)C(C)=C[C@@](C)(O)[C@H](O)[C@@H](C)[C@H]1OC(C)=O | 144% | 145% | 131% | 125% | 106% | 108% | 118% | 101% | 106% | 107%
N#CCCCCCCCCCCC#N | 106% | 103% | 139% | 105% | 113% | 109% | 92% | 108% | 87.7% | 103%
COc1cccc(CNC(=O)c2cccc(C3CC(=O)c4c(cc(OC)c(OC)c4OC)O3)c2)c1 (stereo not given) | 101% | 10.7% | 71.3% | 76.8% | 84.3% | 78.7% | 84.1% | 35.4% | 67.8% | 41%
Nc1nc2c(c3cnccc13)C(c1ccc(Cl)c(Cl)c1)Cc1cnccc1-2 (stereo not given) | -5.69% (active) | 4.04% (active) | -67% (active) | -35% (active) | -74.2% (active) | -10.9% (active) | -29.9% (active) | -45.1% (active) | -12.8% (active) | -44.2% (active)
COc1ccc2cn3c4ccc(O)cc4[nH]c(=O)c3c2c1 | 11.5% | 13.2% | 41.2% | 23.2% | 2.52% (active) | 21% | 0.201% (active) | -9.1% (active) | 50.1% | -2.73% (active)
COC(=O)c1cc(O)c2cc3c(cc2c1-c1cc(OC)c(OC)c(OC)c1)OCO3 | 40.6% | 15.4% | 48.3% | 40.2% | -31.3% (active) | 47.8% | 26.3% | 13.3% | 60.1% | 19%
O=C(Nc1ccc(-n2cc(-c3ccncc3)c(-c3ccc(Cl)c(O)c3)n2)cc1)c1ccc(Cl)c(C(F)(F)F)c1 | 26.4% | 2.13% (active) | -26.6% (active) | -33.5% (active) | -66.3% (active) | 28.6% | -63.4% (active) | -32.4% (active) | 31.4% | -79.4% (active)
CCC(C)C1NC(=O)C(CC(C)C)NC(=O)C(C)NC(=O)C(C(C)C)NC(=O)C(CCCCN)NC(=O)C(CC(C)C)NC(=O)C(C(C)C)NC(=O)[C@H](C)NC(=O)C(C(C)CC)NC(=O)C(CCCN=C(N)N)NC(=O)C(CCCCN)NC(=O)C(CCCN=C(N)N)NC(=O)C(CCCCN)NC(=O)C([C@H](C)CC)NC(=O)C(CCCCN)NC1=O (stereo not given in full) | 23.8% | 8.83% (active) | 15.2% | -0.693% (active) | 33% | 20.3% | 21.4% | 67.2% | 1.31% (active) | 17.7%
CCc1c(C)c2ccc(OCC(=O)N=Nc3c(O)[nH]c4ccccc34)c(C)c2oc1=O | 7.92% (active) | 4.73% (active) | 42.5% | 0.841% (active) | 35.7% | 18.4% | -9.71% (active) | 85% | 28.2% | 3.57% (active)
CCCCCCC(C)N(CC(C)(C)O)C(=O)c1ccc([N+](=O)[O-])cc1 (stereo not given) | 101% | 85.1% | 95.8% | 106% | 100% | 110% | 88.6% | 108% | 106% | 93.4%
Cc1ccc(CC(=O)O)c(C)c1 | 107% | 104% | 110% | 105% | 121% | 96.3% | 97.1% | 106% | 91.7% | 102%
